The full ranking holds about 13,000 compounds; the median of “IFI” is about 4, and the highest 2% start at about 17. Many of the other results were omitted from the sample, so the highest values are more common in it than they were.

Results on 89 compounds are retold here after ChEMBL document CHEMBL1157539, “Thousands of chemical starting points for antimalarial lead identification” (Nature, 2010).

This assay can be described thus: GSK_TCMDC: Inhibition Frequency Index (IFI). The number of non-kinase HTS assays where a compound showed > 50 % inhibition, expressed as a percentage of the number of such assays in which the compound was tested. Type of assay: functional.
In the case of `CC(C)COc1ccc(Cl)cc1Cc1ccc(-c2nc3cc(F)c(F)cc3[nH]2)o1`, the IFI came out at 13.7%.
Next, `CCCCCCSc1nnc(COc2cccc3ccccc23)n1-c1ccc(OC)cc1`: 5.43%; `CCN(CCCN1CCCCC1)c1cc(C)nc(Nc2ccc(C)cc2)n1`: 2.56%.
The value for `Cc1cccc(Nc2nccc(Nc3cccc(C(=O)NCCN4CCOCC4)c3)n2)c1` was 0%; that for `Fc1ccc2[nH]cc(CCNCc3ccc(-c4cccc(-c5nc6ccccc6[nH]5)c4)cc3)c2c1` was 17.8%.
The value for `CCCCCCOc1ccc(/C(N)=N\Cc2ccccc2)c2c1CCCC2` was 13.3%.
The compound `C[C@H](Cc1ccc(OCCNC[C@H](O)c2cccc(Cl)c2)cc1)NC[C@H](O)c1ccc(Cl)c(Cl)c1` had an IFI of 11.4%.
The value for `CC(C)CCNC(=O)C1Cc2c([nH]c3ccc(Br)cc23)C2(CCN(Cc3ccccc3)CC2)N1` (centres undefined) was 7.04%.
Next, `CCNc1cc(C(=O)N[C@@H](Cc2ccccc2)[C@H](O)CNC(C)Cc2cccc(Cl)c2)cc(N2CCCCS2(=O)=O)c1` (some centres undefined): 4.9%.
Next, `COc1ccc(CCN(C)CCCN2CCC(NC(=O)c3cccc4c(=O)c5ccccc5[nH]c34)CC2)cc1OC`: 5.76%; `Cc1ccc(NC(=O)Nc2ccc(Cl)cc2)cc1-c1ccc(C(=O)Nc2ccncc2)cc1`: 21.1%.
`N#Cc1cccc(Nc2nccc(NCC(O)c3cccc(C(F)(F)F)c3)n2)c1` (centres undefined) registered an IFI of 10.4%.
The value for `CCC(COCc1ccc(Cl)cc1)N(C)CCN(C)C(CC)COCc1ccc(Cl)cc1` (centres undefined) was 19.6%.
The value for `CN(C)Cc1ccc(-c2cc3c(-c4ccc(CN(C)C)cc4)ccnc3[nH]2)cc1` was 0%; that for `Oc1ccc2nc(NCCCc3ccccc3)nc(NCCCc3ccccc3)c2c1` was 10.9%; that for `COc1ccc(Cc2nc(/N=C(\N)Nc3ccccc3)ccc2OC)cc1` was 22.6%.
Compound `CN1CCN(CCCN(Cc2cccc(-c3cccc(CNCc4ccc5c(c4)OCO5)c3)c2)C(=O)CCC2CCCC2)CC1` had an IFI of 10.9%.
As to `Clc1ccc(OCc2ccccc2)c(Cc2ccc(-c3nc4cnccc4[nH]3)o2)c1`, the IFI stood at 12.2%.
The value for `Cc1c(N=O)cc(C(C)(C)C)c(O)c1C(=O)Nc1ccc([N+](=O)[O-])cc1Cl` was 25.2%; that for `CN1CCN(c2ccc(Nc3c(C(N)=O)cnc4cc(-c5ccoc5)ccc34)cc2)CC1` was 4.73%.
Next, `Cc1ccc(C2(CN3CCC(NC(=O)c4n[nH]cc4Cl)CC3)CCCCC2)cc1`: 8.33%.
The value for `COc1ccc(N2CCN(CCCCNC(=O)c3ccc(NC(=O)c4cc(C(F)(F)F)cc(C(F)(F)F)c4)cc3)CC2)cc1OC` was 3.51%.
`CCn1c(-c2nonc2N)nc2c(-c3ccccc3)ncc(OCCCNCCCN3CCOCC3)c21` gave an IFI of 3.08%.
The value for `CCN1CCC(N(Cc2ccc(-c3ccc(C(F)(F)F)cc3)cc2)C(=O)Cn2c(CCc3cccc(F)c3F)cc(=O)c3c2CCC3)CC1` was 4.96%; that for `CCn1c(-c2nonc2N)nc2c(-c3ccc(CO)o3)ncc(OCCCN)c21` was 15.4%; that for `CC(C)Oc1ccc2ccccc2c1CNCCCCCCNCc1c(OC(C)C)ccc2ccccc12` was 18.5%.
Next, `COc1ccccc1/C=C/C(=O)NC1CCC(CCN2CCc3ccc(-c4cc(C)no4)cc3CC2)CC1` (centres undefined): 3.88%; `COc1ccc(-c2cc(C(=O)N[C@@H](CC3CCCCC3)C(=O)NCCN3CCCC3)ccc2O)cc1`: 3.45%.
Next, `CC(Cc1ccc(NC(=O)COc2ccc(CC(C)NCCc3cccc(Cl)c3)cc2)cc1)NCCc1cccc(Cl)c1` (centres undefined): 32.4%; `Cc1cc(Nc2ccc(O)cc2)nc2cc(O)ccc12`: 3.85%; `CCOc1cc2ncnc(Nc3ccc(OCc4c(Cl)cccc4Cl)c(OC)c3)c2cc1OCC`: 0%.
The compound `Nc1cccc(CNCc2ccc(-c3cccc(-c4nc5cc(C(F)(F)F)ccc5[nH]4)c3)cc2)c1` registered an IFI of 15.2%.
Next, `Cc1[nH]c(C)c(-c2ccc(OCCSc3ccncc3)cc2)c(=O)c1Br`: 3.7%.
Next, `CCCCCCCn1c(=N)n(CC(O)c2ccc(Cl)c(Cl)c2)c2ccccc21` (centres undefined): 17.6%.
The value for `COc1cccc2c1CCN(CCN1CCC(NC(=O)c3ccc(-c4cccc(Cl)c4Cl)cc3)CC1)C2` was 7.63%; that for `c1ccc2c(NCCCCCCCNc3ccnc4ccccc34)ccnc2c1` was 11.3%; that for `CCN(CCCN1CCCCC1)c1cc(C)nc(Nc2ccc(C(C)C)cc2)n1` was 10.3%.
With `O=C(/C=C/c1ccc(Cl)c(Cl)c1)N1CCN(C(=O)Nc2cccc(C(F)(F)F)c2)CC1`, the IFI is 24.2%.
On to `Cc1cc(NCCc2ccccc2)nc(NC(=N)Nc2cccc(F)c2)n1`, for which the IFI came to 6.77%.
The value for `CC(C)c1ccc(CN2CCC(NC(=O)c3ccc(-c4cccc(Cl)c4)s3)CC2)cc1` was 12.1%; that for `CC(Cc1ccc(OCCN2CCN(c3cccc(C(F)(F)F)c3)CC2)cc1)NCC(O)c1cccc(C(F)(F)F)c1` (centres undefined) was 10.8%.
Next, `CCOc1ccc2ccccc2c1CNCCCCCCNCc1c(OCC)ccc2ccccc12`: 13%; `Cc1cccc2nc(-c3ccc(-c4ccc(NC(=O)Nc5ccsc5)cc4)cc3)[nH]c12`: 8%; `CC(CN1CCN(C)CC1)C(=O)Nc1ccc(-c2cccc(-c3nc4cc(F)ccc4[nH]3)c2)cc1` (centres undefined): 2.78%.
In turn, `CCCCOc1ccc(-c2nc3ccccc3[nH]2)cc1` showed an IFI of 2.14%.
Next, `COc1ccc(NC(=O)Nc2ccc(C)c(-c3ccc(C(=O)Nc4ccncc4)cc3)c2)cc1`: 25.4%; `CC1(C)N=C(NC(=O)Nc2ccc([N+](=O)[O-])cc2)N=C(N)N1OCc1cccc2ccccc12`: 1.46%; `C[C@H](Cc1ccc(CCc2ccc(C[C@@H](C)NC[C@H](O)c3cccc(Cl)c3)cc2)cc1)NC[C@H](O)c1cccc(Cl)c1`: 21.6%.
Next, `Cc1cc(N)nc2ccc(-c3ccc(CN)cc3)cc12`: 4.83%.
As to `Cc1nc(-c2cccc(Nc3nccc(NCC(O)c4ccccc4C)n3)c2)cs1` (centres undefined), the IFI was found to be 13.6%.
The value for `COc1c(C2CCN(CCCCNC(=O)c3ccc(-c4ccc(Cl)cc4)c(O)c3)CC2)ccc2c1CCCC2` was 9.09%; that for `O=C(Nc1ccccc1)N(Cc1ccc(-c2ccc(CNC3CCCC3)cc2)cc1)C1CCN(Cc2ccccc2)CC1` was 4.9%.
Regarding `CN(C)c1ccc(CN2CCC(NC(=O)c3ccc(-c4cccc(Cl)c4)s3)CC2)cc1`, the IFI was 17.9%.
The value for `Cc1cc(N[C@@H](Cc2ccccc2)C(=O)NCc2cccc(F)c2)nc(NCCc2cccs2)n1` was 12.8%.
In turn, `CC(=O)Nc1cccc(Nc2nccc(Nc3ccc(Oc4ccccc4)cc3)n2)c1` came in with an IFI of 4.96%.
Next, `CN(C)c1cccc2c(S(=O)(=O)Nc3cccc(CCN4CCC(N5CCCCC5)CC4)c3)cccc12`: 18%; `CS(=O)(=O)c1cccc2sc(N3CCN(C(=O)c4ccc([N+](=O)[O-])o4)CC3)nc12`: 4%.
Next, `CCCCCCOc1ccc2ccccc2c1CNCCCCCCNCc1c(OCCCCCC)ccc2ccccc12`: 22.8%.
Next, `COc1ccc(C=NN=c2cc(C)[nH]c3ccc(C)cc23)c2ccccc12`: 7.09%; `Cc1cc(C(=O)NC2CCN(CC3(c4ccccc4)CCCCC3)CC2)on1`: 6.38%.
The compound `CN(C)CCC(O)C=C(c1ccc(Cl)cc1)c1ccc(Cl)cc1` (centres undefined) had an IFI of 4.69%.
Take `Cc1cc(NCCc2ccccc2)nc(NC(=N)Nc2cccc([N+](=O)[O-])c2)n1`: the IFI amounted to 6.21%.
The value for `Cc1cc(NC2CCCC2)nc(Nc2ccc(F)cc2)n1` was 9.09%; that for `Cc1ccc2c(=NN=Cc3cccc(F)c3)cc(C)[nH]c2c1` was 5.15%.
The value for `CC(C)NCc1ccc(OCc2cccc(COc3ccc(CNC(C)C)cc3I)c2)c(I)c1` was 17.6%; that for `NC1CCCN(Cc2cccc(-c3ccc(-c4nc5cc(C(F)(F)F)ccc5[nH]4)cc3)c2)C1` (centres undefined) was 5.63%; that for `Cc1ccc(Nc2nccc(NCC(O)c3cccc(C)c3)n2)cc1` (centres undefined) was 18.4%.
The value for `Fc1ccc2[nH]c(-c3cccc(-c4ccc(CNCC5CCCO5)cc4)c3)nc2c1` (centres undefined) was 5.88%; that for `Cc1cccc2nc(-c3ccc(-c4ccc(NC(=O)C5CCN(C)CC5)cc4)cc3)[nH]c12` was 4.24%; that for `COc1cc(CC2c3cc(O)c(Cl)cc3CCN2C)c(OC)cc1C` (centres undefined) was 2.13%.
In turn, `CCCn1c(O)nnc1SCC(=O)Nc1cc(C(F)(F)F)ccc1Cl` came in with an IFI of 1.57%.
The value for `Cc1cccc2nc(-c3ccc(-c4ccc(CNCc5ccc(CN)cc5)cc4)s3)[nH]c12` was 11.9%; that for `CN(C)CCn1c(=N)n(CC(O)c2ccc(Cl)c(Cl)c2)c2ccccc21` (centres undefined) was 2.21%; that for `Cc1[nH]c(C)c(-c2ccc(-c3ccc(Cl)cc3)cc2)c(=O)c1Cl` was 0.76%.
The value for `NC(=O)c1ccccc1Nc1nc(Nc2cc[nH]n2)ncc1Cl` was 0%; that for `CC(=O)Nc1ncc(C(=O)Nc2cccc(-c3cccc(-c4nc5cc(C(F)(F)F)ccc5[nH]4)c3)c2)s1` was 5.41%.
Next, `CCCCOc1c(CCNCCCCNCCc2cc(F)c3ccccc3c2OCCCC)cc(F)c2ccccc12`: 19.6%; `O=[N+]([O-])c1cnc(Nc2ccccc2O)nc1Nc1ccccc1O`: 19.2%.
`Oc1ccc(CCNc2nc(NCCOc3cccc4ccccc34)nc(N3CCNCC3)n2)cc1` came in with an IFI of 16.4%.
The value for `CC(C)(C)C(=O)Nc1ccc(N2CCN(C(c3ccccc3)c3ccccc3)CC2)c(Cl)c1` was 3.51%.
In the case of `O=C(NC1CCC(N2CCC(O)(c3ccc(F)cc3)CC2)CC1)c1cc2ccccc2[nH]1` (centres undefined), the IFI was 1.54%.
Take `N#Cc1cccc(C(=O)Nc2cccc(-c3ccc(C(=O)Nc4cccnc4)cc3)c2)c1`: the IFI was 7.46%.
Next, `CC(C)(C)c1ccc(NC(=O)c2cccc(CN3CCCN(Cc4cccc(Cl)c4)CC3)c2)cc1`: 7.86%; `CCOc1cc(N)c2nc3ccc([N+](=O)[O-])cc3cc2c1`: 6.47%.
Compound `CCCCNC(=N)c1ccc(OCCCCCOc2ccc(C(=N)NCCCC)cc2)cc1` gave an IFI of 2.26%.
The value for `CC(C)COc1ccc(Cl)cc1Cc1ccc(-c2nc3ccc(F)c(F)c3[nH]2)o1` was 11.3%.
The compound `COc1c(Br)cc(Br)cc1-c1ccc(CN2C3CCCC2CCC3)[nH]1` gave an IFI of 6.82%.
Next, `CN1CCN(CCCN(Cc2ccc(-c3ccc(CNCCc4ccccc4)cc3)cc2)C(=O)c2cccs2)CC1`: 9.03%; `c1ccc2c(NCCCCCCNc3ccnc4ccccc34)ccnc2c1`: 4.55%.
